Counter-ions that a name gives are not always drawn.
What follows are compounds tested on Staphylococcus aureus Sa2 (MRSA, cystic fibrosis isolate) (assay: growth reduction vs untreated control (OD550); higher = stronger antibacterial activity). Details: 0.1 mM; 24 h.
Method: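 Single-dose screen of the MedChem Express Drug Repurposing Library (0.1 mM, 1% DMSO) against planktonic MRSA S. aureus Sa2 (CF isolate) in TSB in 96-well plates, 37 °C aerobic, 24 h. Assays were run in triplicate and repeated twice.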

| SMILES | growth reduction |
| --- | --- |
| COc1ccc(NS(=O)(=O)c2c(F)c(F)c(F)c(F)c2F)cc1F [Batabulin] | 95.5% |
| CCc1nc(-c2cccc(C)c2)c(-c2ccnc(NC(=O)c3ccccc3)c2)s1 | 100% |
| CN[C@H]1CC[C@@H](c2ccc(Cl)c(Cl)c2)c2ccccc21 [Sertraline (hydrochloride)] | 100% |
| CCCCCCCCCCCC[N+](C)(C)CCOc1ccccc1 [Domiphen (bromide)] | 100% |
| CCOC(=O)N1CCC(=C2c3ccc(Cl)cc3CCc3cccnc32)CC1 [Loratadine] | 100% |
| CC(C)N(CCCCOCC(=O)NS(C)(=O)=O)c1cnc(-c2ccccc2)c(-c2ccccc2)n1 [Selexipag] | 100% |
| CNC(=O)c1cc(Oc2ccc(NC(=O)Nc3ccc(Cl)c(C(F)(F)F)c3)cc2)ccn1 [Sorafenib] | 93.5% |
